# Assay results: the supplement of paper PMC8728848
# This excerpt belongs to a sample that is enriched for the strongest signals.
# B1: VLRB.aGPA.23-GCN4-biotin (Petromyzon marinus) (protein)
# chain: ACPSQCSCSGTEVNCAGKSLASVPAGIPTTTRVLYLNSNQITKLEPGVFDRLANLRELHLWGNQLVSLPPGVFDNLANLEKLWLNSNQLTSLPAGLFDRLVNLEHLGLCCMKLTELPSGAFDKLTRLKQLGLDQNQLKSIPDGAFARLPSLTHVWLHTNPWDCQCTDILYLSGWVAQHSSIVGEGWPWRHSPDSAKCSGTNTPVRAVTEASTSPSKCP
# Columns and labels:
# Test in all cases: glycan array binding signal (z-score within array); higher = stronger binding
# Settings in all cases: glycan notation: IUPAC condensed, linker removed
# Fuc(a1-2)Gal = target: Fuc(a1-2)Gal
# How it was run: (§1)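 From the Consortium for Functional Glycomics database, 3228 arrays were curated, keeping only those whose protein sequence was available. Binding is given as a within-array Z-score averaged across arrays sharing a protein sequence and across linkers. Negative Z-scores can be read as non-binding.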
# Fuc(a1-2)Gal(b1-3)GalNAc = target: Fuc(a1-2)Gal(b1-3)GalNAc
# How it was run: as §1
# [1] = target: Fuc(a1-2)Gal(b1-4)GlcNAc(b1-2)[Fuc(a1-2)Gal(b1-4)GlcNAc(b1-4)]Man(a1-3)[Fuc(a1-2)Gal(b1-4)GlcNAc(b1-2)Man(a1-6)]Man(b1-4)GlcNAc(b1-4)GlcNAc
# How it was run: as §1
# [2] = target: Fuc(a1-2)Gal(b1-4)GlcNAc6S
# How it was run: as §1
# [3] = target: Fuc(a1-2)Gal6S(b1-3)GlcNAc6S
# How it was run: as §1
# [4] = target: Fuc(a1-2)[Gal(a1-3)]Gal(b1-3)GlcNAc(b1-2)Man(a1-3)[Fuc(a1-2)[Gal(a1-3)]Gal(b1-3)GlcNAc(b1-2)Man(a1-6)]Man(b1-4)GlcNAc(b1-4)[Fuc(a1-6)]GlcNAc
# How it was run: as §1
# [5] = target: Fuc(a1-2)[Gal(a1-3)]Gal(b1-3)GlcNAc(b1-3)GalNAc
# How it was run: as §1
# [6] = target: Fuc(a1-2)[Gal(a1-4)]Gal(b1-4)GlcNAc
# How it was run: as §1
# [7] = target: Fuc(a1-2)[GalNAc(a1-3)]Gal(b1-4)[Fuc(a1-3)]GlcNAc(b1-3)GalNAc
# How it was run: as §1
# Fuc(b1-3)GlcNAc = target: Fuc(b1-3)GlcNAc
# How it was run: as §1
# Gal(a1-2)Gal = target: Gal(a1-2)Gal
# How it was run: as §1
# Gal(a1-3)Gal = target: Gal(a1-3)Gal
# How it was run: as §1
# Gal(a1-3)Gal(b1-4)GlcNAc = target: Gal(a1-3)Gal(b1-4)GlcNAc
# How it was run: as §1
# [8] = target: Gal(a1-3)[Gal(a1-4)]Gal(b1-4)GlcNAc
# How it was run: as §1
# [9] = target: Gal(a1-4)Gal(b1-3)GlcNAc(b1-2)Man(a1-3)[Gal(a1-4)Gal(b1-3)GlcNAc(b1-2)Man(a1-6)]Man(b1-4)GlcNAc(b1-4)GlcNAc
# How it was run: as §1
# Gal(b1-2)Gal = target: Gal(b1-2)Gal
# How it was run: as §1
# Gal(b1-3)Gal(b1-4)GlcNAc = target: Gal(b1-3)Gal(b1-4)GlcNAc
# How it was run: as §1
# Gal(b1-3)GalNAc = target: Gal(b1-3)GalNAc
# How it was run: as §1
# [10] = target: Gal(b1-3)GalNAc(a1-3)[Fuc(a1-2)]Gal(b1-4)GlcNAc
# How it was run: as §1
# [11] = target: Gal(b1-3)GalNAc(b1-4)Gal(b1-4)Glc
# How it was run: as §1
# [12] = target: Gal(b1-3)GlcNAc(b1-6)Gal(b1-4)GlcNAc
# How it was run: as §1
# Gal(b1-3)GlcNAc6S = target: Gal(b1-3)GlcNAc6S
# How it was run: as §1
# [13] = target: Gal(b1-3)[GlcNAc(b1-6)]GalNAc
# How it was run: as §1
# [14] = target: Gal(b1-4)GlcNAc(a1-6)Gal(b1-4)GlcNAc
# How it was run: as §1
# [15] = target: Gal(b1-4)GlcNAc(b1-2)Man(a1-3)[Gal(b1-4)GlcNAc(b1-2)Man(a1-6)][GlcNAc(b1-4)]Man(b1-4)GlcNAc(b1-4)[Fuc(a1-6)]GlcNAc
# How it was run: as §1
# [16] = target: Gal(b1-4)GlcNAc(b1-2)Man(a1-3)[Man(a1-6)]Man(b1-4)GlcNAc(b1-4)GlcNAc
# How it was run: as §1
# [17] = target: Gal(b1-4)GlcNAc(b1-3)Gal(b1-3)GlcNAc
# How it was run: as §1
# [18] = target: Gal(b1-4)GlcNAc(b1-3)Gal(b1-4)GlcNAc(b1-3)Gal(b1-4)GlcNAc(b1-3)Gal(b1-4)GlcNAc(b1-2)[Gal(b1-4)GlcNAc(b1-3)Gal(b1-4)GlcNAc(b1-3)Gal(b1-4)GlcNAc(b1-3)Gal(b1-4)GlcNAc(b1-6)]Man(a1-6)[Gal(b1-4)GlcNAc(b1-3)Gal(b1-4)GlcNAc(b1-3)Gal(b1-4)GlcNAc(b1-3)Gal(b1-4)GlcNAc(b1-2)Man(a1-3)]Man(b1-4)GlcNAc(b1-4)[Fuc(a1-6)]GlcNAc
# How it was run: as §1
# Gal6P(b1-4)GlcNAc = target: Gal6P(b1-4)GlcNAc
# How it was run: as §1
# Gal6S(b1-3)GlcNAc = target: Gal6S(b1-3)GlcNAc
# How it was run: as §1
binder,measurement,setting,value
B1,glycan array binding signal (z-score),Fuc(a1-2)Gal,13.2
same,glycan array binding signal (z-score),Fuc(a1-2)Gal(b1-3)GalNAc,12.6
same,glycan array binding signal (z-score),[1],-0.082
same,glycan array binding signal (z-score),[2],-0.082
same,glycan array binding signal (z-score),[3],-0.055
same,glycan array binding signal (z-score),[4],-0.07
same,glycan array binding signal (z-score),[5],-0.083
same,glycan array binding signal (z-score),[6],-0.066
same,glycan array binding signal (z-score),[7],0.368
same,glycan array binding signal (z-score),Fuc(b1-3)GlcNAc,-0.075
same,glycan array binding signal (z-score),Gal(a1-2)Gal,0.157
same,glycan array binding signal (z-score),Gal(a1-3)Gal,-0.08
same,glycan array binding signal (z-score),Gal(a1-3)Gal(b1-4)GlcNAc,-0.079
same,glycan array binding signal (z-score),[8],-0.069
same,glycan array binding signal (z-score),[9],-0.073
same,glycan array binding signal (z-score),Gal(b1-2)Gal,3.68
same,glycan array binding signal (z-score),Gal(b1-3)Gal(b1-4)GlcNAc,0.046
same,glycan array binding signal (z-score),Gal(b1-3)GalNAc,0.232
same,glycan array binding signal (z-score),[10],-0.083
same,glycan array binding signal (z-score),[11],0.519
same,glycan array binding signal (z-score),[12],-0.077
same,glycan array binding signal (z-score),Gal(b1-3)GlcNAc6S,-0.09
same,glycan array binding signal (z-score),[13],-0.079
same,glycan array binding signal (z-score),[14],-0.077
same,glycan array binding signal (z-score),[15],-0.081
same,glycan array binding signal (z-score),[16],-0.076
same,glycan array binding signal (z-score),[17],-0.071
same,glycan array binding signal (z-score),[18],-0.071
same,glycan array binding signal (z-score),Gal6P(b1-4)GlcNAc,-0.084
same,glycan array binding signal (z-score),Gal6S(b1-3)GlcNAc,0.341
